Experiments:
Experiment in all cases: PBM binding z-score (relative to random genomic background probes); higher = stronger binding; sequences stand for … in GC…GCGATTGACAGCGTAGAATGAAGG
[1] = tested on: RARb homodimer (NR concentration 270 nM)
In short: (§1)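 Random background probes are the reference for binding z-scores. These scores derive from regression-normalized fluorescence on custom Agilent 4×180K protein-binding microarrays incubated 1 h with ligand-free nuclear receptor dimers. Binding was detected with antibodies against each partner (one per run).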

[2] = tested on: RARg:RXRa (NR concentration 270 nM, RXRa partner concentration 90 nM)
In short: as §1

[3] = tested on: RARg homodimer (NR concentration 270 nM)
In short: as §1

[4] = tested on: RXRa DBDmut IVT, anti-RXR (DBD mutation: RXRa K156A/R161A, NR concentration 90 nM)
In short: as §1

[5] = tested on: RXRa homodimer (NR concentration 180 nM)
In short: as §1

[6] = tested on: THRa:RXRa (NR concentration 90 nM, RXRa partner concentration 90 nM)
In short: as §1

[7] = tested on: THRa homodimer (NR concentration 90 nM)
In short: as §1

[8] = tested on: VDR homodimer (NR concentration 270 nM)
In short: as §1

Sequence	PBM binding z-score [1]	PBM binding z-score [2]	PBM binding z-score [3]	PBM binding z-score [4]	PBM binding z-score [5]	PBM binding z-score [6]	PBM binding z-score [7]	PBM binding z-score [8]
ATCGAAAGGTCGCGGTGAGTATAGAGAAAGGGAA	3.05	5	4.48	1.33	5.39	2.84	0.211	1.06
ACATGTAGGTTAGCTGGGGTCATTCAGACTAGGC	3.72	4.24	2.97	2.34	5.59	5.12	3.49	5.66
GGAACGAGGGCAATTTGATAGCAGAGTTTGATGG	0.804	1.04	1.25	1.74	0.881	0.709	-0.191	0.777
TCATATAGGTCAATGCTAGGTGAAAGTCCGATCT	3.86	5.46	5.11	2.09	4.2	3.7	0.903	0.879
CGAACGAGGGGATGAGTTGATAGCAAATGCCGAT	-0.429	-0.0531	0.201	0.534	0.0402	-0.246	-0.206	0.579
AGTCAAAGTTCAGGACGAGGTAGCGTAAAGCACG	2.76	4.44	4.55	2.81	2.93	2.9	0.672	2.05
AGAACGAGGGCAATGAGTTGATAGTACGGGTGGC	1.2	1.3	1.61	2.24	0.933	0.88	-0.483	3.56
ACTAGTTGGTCAGCCGAGGTCACACACAATTCGG	4.36	4.25	4.08	0.998	4.34	5	4.33	4.04
ATCGAAAGGTCGAAGGTGAGTTTACCCACCCGAA	2.62	4.3	3.49	1.41	5.2	2.45	0.143	3.11
TCTTGTGGATCAATAGAGGTTAAGAAAGTGCGCT	1.26	0.875	0.534	0.749	1.22	2.23	-0.3	0.314
ATACCAAGGTGATCGTGAGGTCGTAGATACTAAC	1.56	2.26	1.03	-0.0325	1.76	3.54	2.52	1.86
ACTAGTTGGTCAGCTGAGGTCAGACACAATTCGG	3.88	2.85	3.57	0.548	2.51	4.56	3.42	1.76
CTCGAAAGGTCGGTTGAGGTGAGTGTACGGATAA	2.49	2.68	2.86	0.363	2.49	5.02	1.78	1.29
CCTACTGTGCCAAGGTCATTGATCAGTCAAAGCA	3.73	3.88	3.24	2.18	3.4	3.68	3.43	3.63
TCATATATGTAAAAGGTGAAAGTCGGTGTGGTAA	1.67	1.18	0.788	1.48	1.79	1.36	0.104	0.0436
CGAACTAGGTCAGAACAGGACAATGAAGGATGAT	2.03	2.55	3.32	0.605	1.37	3.62	0.458	0.155
ACTATTAGTTGAGACTAGGGCAACCGATAGGTTG	0.465	0.376	0.586	-0.0472	0.0824	1.25	-0.533	-0.353
TTACCAACGTGAAAGGTCGTTGATGCACGCCTTG	1.63	1.54	0.872	0.467	2.73	1.35	-0.282	1.13
TCTTGTAGATCATCAGGAGGTTAAGAAAGATCGA	0.484	0.857	0.389	0.372	1.01	0.897	-0.482	-0.126
CCTGCTAGGTCAATGGTCAGCTACAGCAGCTCGC	2.95	3.82	4.13	1.74	2.49	2.19	1	0.15
TTACCAAGGTGAGAGGTCGTTGATGCACGCCTTG	1.97	2.58	1.3	0.404	3.24	2.6	1.11	1.66
GCTTGTAGATCAAGGTTAAAAAAGACTAAGCTAA	0.0487	0.373	0.226	0.0617	0.736	1.14	-0.222	0.0143
TCATATATGTAAATGCTAGGTGAAAGTCCGATCT	0.368	0.1	0.244	1.18	0.654	1.01	0.597	-0.0734

Sequence	PBM binding z-score [1]	PBM binding z-score [2]	PBM binding z-score [3]	PBM binding z-score [4]	PBM binding z-score [5]	PBM binding z-score [6]	PBM binding z-score [7]	PBM binding z-score [8]
CAAACTAGGGCACCGGAAGGTCAAAGTCCGCATG	4.51	5.51	4.44	0.724	3.84	3.25	0.924	1.45
CCTAGCAGGCCAATCAGGGTCACTCAAGGCTTGA	3.13	2.79	2.02	0.629	3.31	4.68	1.15	1.77
TCATATAGGTAAAAGGTGACAGTCGGTGTGGTAA	1.71	1.48	0.836	1.66	2.28	1.4	0.394	0.0898
AGTCTAAGTTCACTAGGTAACGTAAGATTCAGCT	2.21	3.35	3.69	4.47	2.31	2.27	0.878	4.71
TGTCAAAGTTCAAAGGTAACGTGAGTATCCACAC	4.01	6.45	6.06	4.32	7.77	3.39	-0.326	4.31
GCTGCTAGGTCAACGGATGGTCAGCTAAAGCTCG	3.51	4.98	5.24	1.17	2.82	2.51	0.887	0.0371
TCGAGTGGGTTAGTCGGGGCATTCAGCCAACATA	0.697	-0.203	-0.276	0.51	-0.199	1.18	0.456	0.85
TCTTGTAGATTAAGCAGGTTAAGAAAGCCTGAGT	0.394	-0.0145	-0.457	0.673	0.377	0.509	-0.386	0.113
CGTACTGGGCCATTCAGAGGTCATTGATCATATG	4.23	4.62	3.63	1.64	3.95	3.33	1.54	3.81
GCTATTAGTTGATAGGGCAACCGAATGATTCTCG	0.604	0.208	0.649	0.36	0.26	-0.111	-0.518	0.0585
CGTCCAAGGTCACTGCTAGGTCAGTGAAAGCATT	4.78	7.45	7.04	3.66	5.2	4.48	3.39	3
TCTTGTATATCAACAGGAGGTTAAGAAAGATCGA	0.861	0.722	0.592	0.943	1.25	1.18	0.039	0.491
GCATATAGGTAATACTAGGTGAAAGTCCGATTGT	0.423	0.466	0.359	0.563	0.745	3.45	0.246	0.235
GCAGACAGGTGAAACGCAGGTGACTCAGGGTGGC	0.561	1.85	0.482	-0.723	0.927	1.56	-0.166	-0.391
CAAACTAGGTCACCGGAAGGTGAAAGTCCGCATG	4.38	6.41	5.87	1.3	4.7	4.01	2.37	0.904
TCGAGTAGGTTAGACGGGGCATTCAGCCAACATA	0.538	0.307	0.0787	0.0493	0.305	0.812	-0.51	-0.0872
TCATATAGGTAAACGTGAAAGTCGAACGATATGA	-0.329	0.415	0.326	0.8	0.894	-0.0868	-0.279	-0.33
GCTGCTAGGTCAACTGATGGTCAGCGAAAGCTCG	3.66	5.35	5.22	1.57	3.2	2.98	0.857	0.0996
CTCGAAAGGTCGGTTGAGGTTAGTATACGGATAA	2.64	3.18	3.08	1.15	2.6	4.85	0.58	0.818
CCTAGCAGGCCAGGGTCACTCTAGCATTTCGCTT	2.58	2.69	2.31	0.701	2.88	2.56	0.876	1.14
ATCTCTAGGCAAAGTTCAGTGAAAGATCGATAGA	2.14	1.79	2.42	1.24	1.06	0.452	-0.26	1.48
ATCTCTAGGTAATAGTTCAGTGAATCCCGAGGAT	1.24	0.897	1.33	0.172	0.482	0.745	0.701	0.41
CCTTGCGGGTCAAGGTTATAGCACGGGTGGTACG	3.04	4.37	4.11	0.089	4.68	3	0.776	1.01

Sequence	PBM binding z-score [1]	PBM binding z-score [2]	PBM binding z-score [3]	PBM binding z-score [4]	PBM binding z-score [5]	PBM binding z-score [6]	PBM binding z-score [7]	PBM binding z-score [8]
ATCGAAAGGTCGAGGTCAGTATAGAGAAAGGGAA	4.73	5.69	6.16	2.01	5.46	3.84	1.93	2.73
AGTCAAAGTCCATCTAGGTAACGTAAGATATGCT	0.564	0.538	1.09	1.23	-0.0358	1.14	0.0644	0.572
AGTCAAAGTTCACTAGGTAACATAAGATTCAGCT	3.84	4.96	5.9	4.29	3.76	2.08	0.138	4.22
CCTACTGGGCCATCAGGTCATTGATATCAACGTT	2.73	2.15	2.21	0.377	1.17	3.14	3.21	1.66
CGGCCAAGGTCAGCAGGTCAGTGAAAGCGACGTG	5.01	6.21	6.95	2.22	5.05	3.85	1.94	1.09
TTACCAAAGTGAGCTGAGGTCGTTGATCCAACTC	0.526	0.117	-0.105	-0.0811	0.805	3.02	1.36	1.95
GCTGTTAGGTCAACTGATGGTCAGCTAAAGCTCG	3.65	5.62	5.67	2.11	3.51	3.62	2.59	0.277
CCTCGGTGGACAACAGGAGGTCAGAGCTGCCAGA	2.99	2.06	1.73	-0.87	1.64	1.97	0.341	0.396
TAGCCTAGGTCATTCAGTGGCCAGTATAGAAAGC	2.59	4.43	3.96	1.92	2.63	2.55	0.351	1.24
GGCACGAGGGCATTCGAGTTGATAGCATGGCGAT	0.614	1.04	1.53	3.11	0.455	3.42	-0.251	3.45
TTACCAAGGTGAGCTGACGTCGTTGATCCAACTC	-0.0202	0.00493	0.0726	-0.698	0.32	0.839	-0.28	-1.04
CTCGAAAGGTCGGTTAAGGTGAGTATACGGATAA	2.84	2.94	3.26	0.811	2.41	4.88	2.1	0.781
CGAACTAGGTCATCCAGGACAGTCAATACATTGA	3.04	4.11	5.21	2.72	3.39	3.81	2.01	2.52
AACTCTAGGTAAAGATAGTTCAGTGAATGCAAAT	1.06	0.458	0.642	0.162	0.119	0.754	-0.108	0.243
GCTGCTAAGTCAACTGATGGTCAGCTAAAGCTCG	0.11	0.204	-0.211	0.184	-0.0847	-0.519	-1.1	-1.02
CGAACGAGGACATGAGTTGATAGCAAATGCCGAT	0.159	0.527	1.16	1.52	0.107	2.23	1.28	0.998
ATCTCTAGGTAACCAAGTTCCGTGAATGCCGAAC	-0.23	0.14	0.215	0.0901	0.217	0.694	0.462	-0.111
CGAACTAGGTCATTGAAAGGACAGTGAATAGTAA	3.34	6.37	4.98	2.17	2.84	3.16	0.878	0.863
ACTAGCAGGCCAAGTTTGGGTCACTCAGACAAAG	2.13	2.11	1.41	0.0571	0.7	2.33	0.94	0.117
CGAACTAGGTCAGAACAGGACAGTCAAGGATGAT	2.26	2.65	3.09	0.873	1.35	3.42	0.288	0.29
GGTTACGGGTCAAAGGTTATAGCATGAATAGAAT	3.44	6.91	4.71	1.89	9.23	4.06	0.33	1.64
TCTTGTAGATAAATAGAGGTTAAGAAAGTGCGCT	1.11	0.845	0.418	1.3	1.46	1.54	-0.012	0.923
